PubChem BioAssay (EPA / NIEHS)
The source made the active and inactive calls. The calls were made as follows: active = hit-call score of the fitted dose curve at least 0.9, where 1 is the maximum; inactive = score below 0.9.

Assay: CCTE_Shafer_MEA_acute_spike_number: CCTE's Neural Acute Assay for Total Number of Spikes, Shafer Lab (AID 2284008);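 as to AC50: curve fitted for decrease in spike count so AC50 reflects inhibitors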
Outline: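 Cortical neurons from rat, matured to DIV 13 or 15 on microelectrode arrays, are recorded at 37 C before and during 40-min exposure to 0.03-40 uM compound. Wells need >/= 10 active electrodes.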

Structure (SMILES) | AC50 | outcome
Nc1ncn([C@@H]2O[C@H](CO)[C@@H](O)[C@H]2O)c(=O)n1 | 7.65 nM (active) | 
CCCCC(CC)COC(=O)c1ccccc1O (centres undefined) |  | inactive
CCOC(=O)c1ccccc1C(=C1C=C(Br)C(=O)C(Br)=C1)c1cc(Br)c(O)c(Br)c1 |  | inactive

Assay: CCTE_Shafer_MEA_acute_firing_rate_mean: CCTE's Neural Acute Assay for Mean Firing Rate, Shafer Lab (AID 2284009);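 also: analyzed for loss of signal so actives lower firing rate relative to DMSO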
Outline: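 Percent change in well-mean firing rate was derived from extracellular spikes detected at 8x rms noise (300-5000 Hz band-pass) before and after a 40-min compound exposure. Cultures were primary rat cortical neurons, tested at 0.03-40 uM.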

Structure (SMILES) | AC50 | outcome
Nc1ncn([C@@H]2O[C@H](CO)[C@@H](O)[C@H]2O)c(=O)n1 | 7.63 nM (active) | 
CCCCC(CC)COC(=O)c1ccccc1O (centres undefined) |  | inactive
CCOC(=O)c1ccccc1C(=C1C=C(Br)C(=O)C(Br)=C1)c1cc(Br)c(O)c(Br)c1 |  | inactive

Assay: CCTE_Harrill_HTTr_Viability_MCF7: CCTE's 6-hour Cell Viability Assessment for the High-Throughput Transcriptomics (HTTr) Platform, in MCF-7 cells cultured in DMEM + 10% fetal bovine serum, Harrill Lab (AID 2284010)
Outline: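 Cells were dosed with chemicals in an eight-point dilution series, imaged 6 hours later for propidium iodide uptake, and the endpoint was analyzed by bidirectional fitting against DMSO as negative control.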

Structure (SMILES) | outcome
CC(=O)[C@@]1(O)CC[C@H]2[C@@H]3C[C@H](C)C4=CC(=O)C=C[C@]4(C)[C@@]3(F)[C@@H](O)C[C@@]21C | inactive
O=C1CCCC1 | inactive
O=C1c2cccc(O)c2C(=O)c2c(O)cc(CO)cc21 | inactive
Nc1ncn([C@@H]2O[C@H](CO)[C@@H](O)[C@H]2O)c(=O)n1 | inactive
CC(=O)Nc1nnc(S(N)(=O)=O)s1 | inactive
O=c1[nH]c(=O)c2[nH]c(=O)[nH]c2[nH]1 | inactive
C1CN(SSN2CCOCC2)CCO1 | inactive
CC[C@H]1OC(=O)[C@H](C)[C@@H](O[C@H]2C[C@@](C)(OC)[C@@H](O)[C@H](C)O2)[C@H](C)[C@@H](O[C@@H]2O[C@H](C)C[C@H](N(C)C)[C@H]2O)[C@](C)(O)C[C@@H](C)C(=NOCOCCOC)[C@H](C)[C@@H](O)[C@]1(C)O | inactive
O=C(C(Cl)Cl)N1CCOC12CCCCC2 | inactive
C=C(C)[C@H]1CC=C(C)CC1 | inactive
COC(=O)C1=C(C)NC(C)=C(C(=O)OCC(C)C)C1c1ccccc1[N+](=O)[O-] (centres undefined) | inactive
NC(=O)OCC(COC(N)=O)c1ccccc1 | inactive
Cc1cnc(NC(=O)C2=C(O)c3ccccc3S(=O)(=O)N2C)s1 | inactive
NC(=O)N=NC(N)=O | inactive
Cc1cc(=O)n(-c2ccccc2)n1C | inactive
[Cl][Nd]([Cl])[Cl] | inactive
O=C(O)CCCC[C@@H]1SC[C@@H]2NC(=O)N[C@@H]21 | inactive

Structure (SMILES) | outcome
Cc1ccccc1C | inactive
C1=Cc2ccccc2C1 | inactive
CCCCC(CC)COC(=O)c1ccccc1O (centres undefined) | inactive
CCOC(=O)N1CCC(=C2c3ccc(Cl)cc3CCc3cccnc32)CC1 | inactive
OC1CCCCCCCCCCC1 | inactive
O=C(Nc1cccc(C(F)(F)F)c1)c1cc(Br)cc(Br)c1O | inactive
CN(C)c1ccc(C(=N)c2ccc(N(C)C)cc2)cc1 | inactive
CC(=O)OCC(=O)[C@@]12N=C(C)O[C@@H]1C[C@H]1[C@@H]3CCC4=CC(=O)C=C[C@]4(C)[C@H]3[C@@H](O)C[C@@]12C | inactive
C[C@]12CCC(=O)C=C1CC[C@@H]1[C@@H]2C(=O)C[C@@]2(C)[C@H]1CC[C@]2(O)C(=O)CO | inactive
NC(=O)c1ccccc1O | inactive
CN(C)c1ccc(N=Nc2ccccc2C(=O)O)cc1 | inactive
CC(=O)[C@H]1[C@H](C#N)C[C@H]2[C@@H]3CC=C4C[C@@H](O)CC[C@]4(C)[C@H]3CC[C@@]21C | inactive
CCOC(=O)c1ccccc1C(=C1C=C(Br)C(=O)C(Br)=C1)c1cc(Br)c(O)c(Br)c1 | inactive
CC1(C)O[C@@H]2C[C@H]3[C@@H]4C[C@H](F)C5=CC(=O)CC[C@]5(C)[C@H]4[C@@H](O)C[C@]3(C)[C@]2(C(=O)CO)O1 | inactive
Cc1cc(C)c(C)cc1C | inactive
O=c1[nH]nc(-c2ccc([N+](=O)[O-])o2)o1 | inactive
